# ASM inhibitor: blocks human secretory acid sphingomyelinase; Potency, µM (titrated, usually from 57.5 µM), inactives show at the top dose activity change, negative = inhibition, most hits filed as inhibitors; 340,000 compounds, 0.006% hits; P17405; placental ASM, HMU-PC fluorogenic substrate, 60 min; note: potency is the fitted concentration of half-maximal effect
#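 Human placenta-derived ASM enzyme was preincubated with compound for 10 minutes at room temperature, then given fluorogenic substrate HMU-PC0 (9 uM final) for 60 minutes at 37 °C; a pH 10 stop preceded fluorescence reading at Ex 386/Em 447 nm.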
# Mito fusion act: blocks mitochondrial division or promotes mitochondrial fusion; Potency, µM (highest dose often 46.1 µM), for inactives: at the top dose growth rescue (activation), usual class: activators; 320,000 compounds, 0.23% hits; AID 485298; S. cerevisiae fusion-defective mutant growth rescue, CellTiterGlo 48 h; note: potency is the fitted concentration of half-maximal effect; % of control where 0% means no effect; nearly all actives have a fitted effect of over 45% in size
#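 Growth-rescue viability read-out: after 48 h at the non-permissive 37C in glycerol/ethanol YPEG, yeast mitochondrial fusion mutants are measured by CellTiterGlo luminescence; compounds (23 nl pinned per well) restoring growth score as division inhibitors or fusion activators.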
# ClpP mod: qHTS Assay for Activators of ClpP; ATP-dependent Clp protease proteolytic subunit (Bacillus subtilis (strain 168)), P80244; purified B. subtilis ClpP, FRET peptide cleavage, 20 min; Potency, µM (top dose mostly 57.5 µM), without a hit: at the highest dose activity change, negative = active; 340,000 compounds, 1.9% hits; active = well fitted falling curve with a large enough effect; inconclusive = small, poorly fitted or top-dose-only effect; inactive = no such curve, though single readings can be large or run the other way; note: potency is the fitted concentration of half-maximal effect; the source files actives as falling curves though it sought activators and does not explain the sign; nearly all actives have a fitted effect of over 65% in size
# Target sequence (P80244 whole entry, looked up): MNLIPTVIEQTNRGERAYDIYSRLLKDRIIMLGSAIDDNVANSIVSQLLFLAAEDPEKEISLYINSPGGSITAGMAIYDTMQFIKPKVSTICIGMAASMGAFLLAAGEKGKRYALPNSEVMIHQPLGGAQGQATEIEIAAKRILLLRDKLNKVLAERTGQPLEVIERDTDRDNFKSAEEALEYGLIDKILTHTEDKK
#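 Buffer: 100 mM Tris/HCl pH8, 100 mM KCl, 0.05% low protease BSA, 2.5% glycerol, 0.01% Tween-20. ClpP 10 microg/mL final; 20 min RT; delta FRET normalized to ADEP and DMSO controls.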
# LDHA block: blocks human lactate dehydrogenase A | P00338 | purified LDHA, NADH/diaphorase-resazurin fluorescence; hits give low values | activity change, % (values are at about 110 or 230 µM) | 480,000 compounds, 0.15% hits; in the data active = activity change below about -30%; inconclusive = mostly about -25% to -30%;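 note: plate controls were DMSO wells for no effect and wells without enzyme for full effect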
#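 Enzyme activity of human lactate dehydrogenase 5 (2 nM; 0.06 mM NADH, 0.2 mM pyruvate, 5 min, RT) is measured via a resazurin/diaphorase fluorescence readout of residual NADH.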
# IDH1 R132H inh: human IDH1 R132H inhibition | IDH1-R132H enzyme, NADPH consumption, diaphorase/resazurin fluorescence | O75874 | 390,000 compounds, 0.093% hits | Potency, µM (doses to about 76.6 µM), inactives show top-dose activity change, negative = inhibition, most hits filed as inhibitors | AID 602179; note: potency is the fitted concentration of half-maximal effect; % is set by controls: 0 for no effect and ±100 for the full control effect; nearly all actives have a fitted effect of over 65% in size
#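 IDH1-R132H (0.5 ug/mL) preincubated 30 min with compound, then NADPH (0.016 mM) and alpha-KG (2 mM) added; 80 min at RT, pH 7.5. Remaining NADPH coupled via diaphorase/resazurin to fluorescence (540/590 nm); concentration-response curves normalized to no-enzyme control.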
# RGS4 inhibitor: human RGS4 inhibition; P49798; Transcreener GDP fluorescence polarization, RGS4-accelerated GTP hydrolysis; Potency, µM (doses to about 114 µM), for the others: at the top dose activity change, negative = inhibition, hits mostly inhibitors; 390,000 compounds, 0.039% hits; AID 504845; note: potency is the fitted concentration of half-maximal effect; % is set by controls: 0 for no effect and ±100 for the full control effect; nearly all actives have a fitted effect of over 75% in size
# Target sequence (P49798 whole entry, looked up): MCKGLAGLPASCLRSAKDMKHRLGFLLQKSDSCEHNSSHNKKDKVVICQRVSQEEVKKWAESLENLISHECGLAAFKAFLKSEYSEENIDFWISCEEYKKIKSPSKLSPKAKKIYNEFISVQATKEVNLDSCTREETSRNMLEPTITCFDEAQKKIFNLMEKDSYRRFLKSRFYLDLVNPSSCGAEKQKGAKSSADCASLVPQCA
#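 MLSMR compounds (23 nl, pin-transferred) preincubated 10 min at room temperature with a 500nM (2x) first reagent, then RGS4 at 900nM (2x) plus Transcreener GDP mix added; fluorescence polarization (620/688 nm) read before and after 90 min at 30 °C.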
# Numbers without * were called inactive; i = inactive; ? = inconclusive; · = no result given; [ ] = remark or other dose. The sample as a whole holds a higher share of hits than the screen did. Unless noted, calls come from the whole dose curve; as a rule, active = well fitted curve in the direction sought with a large enough effect; inconclusive = small, poorly fitted or top-dose-only effect, or another doubt; inactive = no such curve, though single readings can be large; an effect the other way counts as inactive or inconclusive.
SMILES,ASM inhibitor,Mito fusion act,ClpP mod,LDHA block,IDH1 R132H inh,RGS4 inhibitor
COC(=O)c1ccccc1NC(=O)c1cccc(COc2ccccc2Cl)c1,-13%,6%,25µM*,-3,10%,-26%
Cc1ccc2[nH]c(=O)c3cc(C(=O)NCCCN4CCC(C)CC4)sc3c2c1,·,·,13µM*,-1,1%,9%
CCc1ccc(-c2cn3c(n2)sc2cc(C(=O)NCCC4=CCCCC4)ccc23)cc1,·,·,25µM*,0,-20%,17%
CC(C)(C)C(=O)Nc1cc2nn(-c3ccccc3)nc2cc1Cl,-2%,3%,28µM*,17,12%,-31%
CC(C(=O)NC(=O)NC12CC3CC(CC(C3)C1)C2)n1cnc2c1c(=O)n(C)c(=O)n2C (stereo not given),·,·,·,-31*,·,·
COc1ccc(CCNc2oc(COc3ccc(F)cc3)nc2C#N)cc1,-10%,23%,0%,2,6%,-19%
Cc1ccc(CCNC(=O)c2cc3cc(S(=O)(=O)N4CCCCC4)ccc3n2C)cc1,·,·,-1%,-6,3%,-5%
CCOC(=O)c1cc2c(=O)n3ccccc3nc2n(Cc2ccco2)c1=NC(=O)c1cccnc1,i,-1%,3.2µM*,10,8%,?
C=C(C)COc1ccc(-c2nc(N)nc(C)c2-c2ccc(OC)cc2)c(O)c1,-3%,0%,25µM*,5,2%,-7%
CC(=O)Nc1ccc(S(=O)(=O)Oc2ccc(C(=S)N3CCCCC3)cc2)cc1,-2%,10%,4µM*,-5,-3%,?
N#CCCN(CCC#N)C(=O)CSc1ncc(-c2ccc(F)cc2)o1,·,·,·,-9,·,·
C=CCn1c(-c2ccoc2)n[nH]c1=S,2%,-8%,32µM*,-4,0%,-52%
COCCCNC(=O)NC(=O)CSc1cc(C)c2cccc(C)c2n1,·,·,·,5,·,·
Cc1ccc(C2CC(c3cccs3)=NN2C(=O)CSc2nc3ccccc3o2)cc1 (stereo not given),-5%,-1%,14µM*,-6,1%,25%
CCCc1nn(C)c2c(=O)[nH]c(-c3ccccc3OCC)nc12,3%,10%,20µM*,-2,2%,-10%
C=CCOC(=O)Nc1snnc1C,2%,-1%,1%,-4,-5%,-9%
COc1ccc(Cc2nc(C(=O)Nc3ccccc3)cs2)cc1,-1%,15%,32µM*,-3,1%,25%
Cc1cc(NC(=O)CCC(=O)N(c2ccc(F)cc2)C(C(=O)NC2CCCC2)c2ccc(C)o2)no1 (stereo not given),0%,0%,-2%,0,-18%,12%
CCC1(C)CC(=O)N(c2ccc(C(=O)O)c(O)c2)C1=O (stereo not given),6%,0%,25µM*,0,4%,4%
COc1cc(C(CC(=O)Nc2ccccc2)N2Cc3ccccc3C2=O)cc(OC)c1OC (stereo not given),·,·,·,-6,·,·
COc1ccc(CN(C(=O)Cc2c[nH]c3ccccc23)C(C(=O)NC2CCCCC2)c2ccc(C)o2)cc1 (stereo not given),-12%,9%,-2%,0,-17%,-25%
N#Cc1cnn2cc(-c3ncc(C(F)(F)F)cc3Cl)cnc12,3%,6%,28µM*,-14,1%,10%
CC1CC(C)(C)N(C(=O)CN2CCN(C)CC2)c2ccccc21 (stereo not given),0%,0%,-2%,-35*,4%,16%
Oc1ccc2c(c1)oc1cc(O)ccc12,-2%,6%,32µM*,-3,-13%,-8%
Cc1ccsc1C(=O)OCC(=O)NCc1ccco1,0%,2%,3.2µM*,-6,7%,0%
SMILES,ASM inhibitor,Mito fusion act,ClpP mod,LDHA block,IDH1 R132H inh,RGS4 inhibitor
O=C(Nc1cccc(-c2cn3ccccc3n2)c1)c1cccc(Cl)c1,5%,?,-14%,-14,5%,-32%
CCNC(=S)Nc1ccc(F)c(Cl)c1,·,·,·,-2,·,·
CS(=O)(=O)Cc1ccc(C(=O)NCc2ccc(F)cc2)cc1,·,·,·,-7,·,·
CCOC(=O)CN(C(=O)CSc1nnc(-c2cccc(OC)c2)o1)c1ccc(F)cc1,4%,?,2%,-2,7%,13%
CN1CC(c2ccccc2)C2(SC(=S)N(Cc3ccco3)C2=O)C12C(=O)Nc1ccccc12 (stereo not given),-3%,13%,-3%,-9,-1%,5%
CCO/C=C1/C(=O)N(c2ccc(OC)cc2)C(=O)c2ccccc21,464%,2%,4%,0,-5%,-5%
O=C(OCc1cccc(Cl)c1)c1ccccc1F,·,·,·,-4,·,·
CC(C)NC(=S)NNC(=O)C1(c2ccccc2)CCC1,·,·,·,1,·,·
Clc1cccc(N/N=C/C(Br)=C/c2ccccc2)c1,·,·,·,7,·,·
COc1cccc(-c2nnc(NC(C)=O)o2)c1,3%,-2%,?,3,-3%,18%
COc1ccc(-c2cc(C(F)(F)F)nc(SCC(=O)NCC(C)C)n2)cc1OC,·,·,4%,1,-15%,-26%
COC(=O)Cn1c(=NC(=O)c2sc3ccccc3c2Cl)sc2cc(S(N)(=O)=O)ccc21,46%,-2%,14µM*,-12,6%,-11%
COc1ccccc1Nc1nc(C)cc(C)n1,10%,-6%,18µM*,-3,13%,16%
Cc1ccc(-c2nnc3c(C(F)(F)F)nc4ccccc4n23)cc1,16%,-1%,13µM*,-1,-1%,6%
CCCCc1c(C)[nH]n(-c2nc(C)c(C(=O)Nc3cccc(OC)c3)s2)c1=O,·,·,·,-36*,·,·
COCc1cc(C)n(CC(=O)NC(C)c2ccccc2)c(=O)c1C#N (stereo not given),10%,3%,16µM*,-2,8%,-15%[56.9 µM]
Cc1cc(C(=O)NCCc2ccccn2)c(C)s1,·,·,·,-15,·,·
Cc1ccc(NC(=O)c2c(NC(=O)Cc3ccccc3)sc3c2CCCC3)cc1,·,·,22µM*,-10,4%,-15%
COc1ccc2[nH]c3c(=O)n(CCN4CCOCC4)cnc3c2c1,32%,1%,·,2,3%,0%
Cc1nn(Cc2ccccc2)c(C)c1N,6%,-29%,28µM*,7,2%,10%
COc1ccc(COC(=O)C2=C(C)NC3=C(C(=O)CCC3)C2c2cccc(OC)c2)cc1 (stereo not given),·,·,·,-4,·,·
